Abeta rescue = restores growth of yeast expressing A-beta42 peptide | yeast expressing A-beta42, growth rescue, OD600, 48 h; response scale: 0% DMSO, 100% iron-clioquinol control | Potency, µM (titrated, usually from 46.1 µM), actives largely listed as activators | 0.063% of 410,000 active | AID 1347071; note: nearly all actives have a fitted effect of over 55% in size
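Yeast A-beta toxicity model in growth medium with pinned compounds, 48 h at 30 C; growth read as absorbance at 600 nm. Normalized to FeCl3/clioquinol equimolar mix (positive) and DMSO (negative).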
TDP43 rescue = TDP-43 toxicity inhibition in yeast. Potency, µM (highest dose often 46.1 µM), without a hit: at the highest dose growth rescue (activation), hits mostly activators. AID 652104. TDP-43 expressing yeast growth rescue, BacTiter-Glo, 24 h. 1.8% of 410,000 active; note: % of control where 0% means no effect; nearly all actives have a fitted effect of over 50% in size
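Luminescence from BacTiter-Glo reports growth of TDP-43-expressing yeast after 24 hr at 30 deg C with compound. Cells were raffinose-pregrown to mid-log, then seeded in galactose medium at OD600=0.02.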
aSyn rescue = alpha-synuclein toxicity inhibition in yeast. Yeast expressing alpha-synuclein, growth rescue, BacTiter-Glo, 24 h. Potency, µM (titrated, usually from 46.1 µM), inactives show at the highest dose growth rescue (activation), usual class: activators. 0.14% of 370,000 active; note: % of control where 0% means no effect; nearly all actives have a fitted effect of over 65% in size
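Rescue of yeast growth: cells expressing toxic alpha-synuclein, induced in galactose at OD600 0.02, incubated with compound 24 h at 30 C. ATP luminescence quantified growth; inhibitors of toxicity appear as activators.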
FUS yeast rescue = suppressors of FUS proteinopathy in yeast; Potency, µM (top dose mostly 76.6 µM), most hits filed as activators; 0.24% of 390,000 active; S. cerevisiae FUS-expressing, growth rescue, OD600, 24 h;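 note: plate controls were DMSO vehicle for no effect and reference control for full effect; nearly all actives have a fitted effect of over 55% in size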
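Read-out: OD at 600 nm after 24hr at 30C, reporting rescue of FUS-induced yeast toxicity. Cells at OD 0.005 in galactose (2%) minimal medium; compounds tested in a dilution series; CP55940 titration from 92uM final as control.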
Starred values were filed as active, the others as inactive; i = inactive; ? = inconclusive; · = no result shown; ! = a repeat was not active; [ ] = dose if it differs, or a comment. An excerpt weighted towards active compounds, which were near 2.1% of everything screened. Calls come from the whole dose curve; as a rule, active = well fitted curve in the direction sought with a large enough effect; inconclusive = small, poorly fitted or top-dose-only effect, or another doubt; inactive = no such curve, though single readings can be large; an effect the other way counts as inactive or inconclusive. Potency is the fitted concentration of half-maximal effect.

SMILES	Abeta rescue	TDP43 rescue	aSyn rescue	FUS yeast rescue
COc1ccc([N+](=O)[O-])cc1NC(=O)C(C)OC(=O)CC1CCCC1 (stereo not drawn)	i	20µM*	-10.1%[1.84 µM]	?
CC1CCN(c2c([N+](=O)[O-])nn(-c3ccc4c(c3)OCCO4)[n+]2[O-])CC1	i	12.6µM*	15.5%	?
O=C(C[C@H]1C/C=C\C[C@H](Cc2ccc(F)cc2)C(=O)O[C@@H](c2ccccc2)CNC1=O)N[C@H](CO)Cc1ccccc1	i	10.0%	1.5%	28.2µM*
CC1CCCCN1C(=O)COC(=O)c1ccc(S(C)(=O)=O)c([N+](=O)[O-])c1 (stereo not drawn)	·	·	-10.3%	·
CCOC(=O)Nc1nc(-c2ccc(Cl)cc2Cl)cs1	i	11.2µM*	-37.1%	·
N#Cc1nccnc1S(=O)(=O)c1cccs1	i	12.6µM*	-5.4%	i
Cc1nn(-c2ccccc2)c(C)c1C(=O)Oc1ccccc1	i	?	-12.3%	i
Oc1ccccc1C1C=C(c2ccc3c(c2)OCO3)NC(c2cccc(Cl)c2)N1 (stereo not drawn)	·	·	4.47µM*	·
COc1ccc(Nc2c(-c3ccc(C)o3)nc3cc(C)ccn23)cc1	i	17.2%	·	i
Cc1cccc(NC2=C(Cl)C(=O)OC2OC(C)C)c1 (stereo not drawn)	i	12.6µM*	0.7%	i
COc1ccc2c(c1)c1c(c(=O)n(-c3cccc(C)c3)c(=O)n1Cc1cccc(Cl)c1)n2C	i	19.8%	·	i
O=[N+]([O-])c1ccc(N2CCc3ccccc3C2)nc1	i	12.6µM*	-4.4%	i
O/N=C/c1ccnc(SCc2ccccc2)n1	i	11.2µM*	-6.1%	i
COCCCN(C(C)=O)c1nc(-c2ccc(OC)cc2)cs1	i	11.2µM*	-6.1%	i
O=C(CSc1nnc(-c2ccco2)o1)c1ccccc1Cl	i	?	-4.0%	22.4µM*
Cc1ccc(-n2nc(C)c3c(C)cc(=O)n(CC(=O)Nc4cccc(C)c4C)c32)cc1	i	-15.9%	·	i
Cc1ccc(S(=O)(=O)N2CCN(Cc3nc4ccc(C)cc4o3)CC2)c(C)c1	?	?	·	i
CCC(=O)Nc1cccc(C(=O)OCc2cccc([N+](=O)[O-])c2)c1	i	11.2µM*	-8.8%	i
Cc1ccc(CSc2nnc(-c3cccs3)n2C)cc1	i	?	7.7%	i
CCCCNc1nc(Oc2ccc(=O)n(C)n2)nc(N(C)C)n1	i	17.1%	·	i
CCN1CCN(C(=O)c2ccc3c(c2)c(C)c(C)n3Cc2ccccc2)CC1	i	11.6%	6.4%	i
CC(C)(C)OC(=O)N1CCc2onc(-c3ccc(Br)cc3)c2C1=O	i	?	-0.9%	i
CCOC(=O)c1cnc2ccc(OCC)cc2c1N1CCN(C)CC1	i	-2.1%	-4.1%	i
Nc1cccc(Oc2c(F)c(F)c(Oc3cccc(N)c3)c(F)c2F)c1	i	5.62µM*	-13.1%	i
COc1ccc(-c2ccc(C(=O)NC3CCCCC3)c3occc23)c(C)c1	i	12.6µM*	-0.2%	i
SMILES	Abeta rescue	TDP43 rescue	aSyn rescue	FUS yeast rescue
O=C(NCc1ccccc1)C1C(=O)Nc2ccccc2C(=O)N1C1CCCC1 (stereo not drawn)	i	14.6%	1.9%	i
c1cc2ccn(CC3CC3)c2cc1-c1ccc2ccn(CC3CC3)c2c1	·	·	·	i
COc1ccc(Cl)cc1NS(=O)(=O)c1ccc(OC)c(OC)c1	i	-6.9%	-2.0%	i
Cc1cccc(N2CCN(C(=O)CN3C(=O)COc4ccc(S(=O)(=O)N5CCC(C)CC5)cc43)CC2)c1C	i	17.8%	0.4%	i
Nc1ncnc2oc(-c3ccco3)c(-c3ccco3)c12	i	-17.1%	12.6µM*	i
CC12CCC(C)(c3nc4ccccc4nc31)C2(C)C	i	6.8%	-4.6%	i
C[C@@H]1C[C@H]2[C@@H](C)C(=O)N3[C@H](c4ccccc4)[C@H](C)C[C@H]3[C@@H](C)C(=O)N2[C@@H]1c1ccccc1	·	·	·	i
CN(C)c1ccc(C(=O)Oc2cc(O/N=[N+](\[O-])N(C)C)c([N+](=O)[O-])cc2[N+](=O)[O-])cc1	·	·	-72.7%	·
O=C(O)Cn1cc(C(=O)c2cccs2)c2ccccc21	i	-15.6%	6.6%	i
O=C(/C=C/c1ccc(O)c(O)c1)OC(Cc1ccc(O)c(O)c1)C(=O)O (stereo not drawn)	i	-4.0%	1.6%	i

High-throughput results as filed in PubChem BioAssay.
